# Source: PubChem BioAssay (Tox21)
# Where “and” joins values, the source holds several entries; their conditions need not be identical. Identical values can stand only once. Inconclusive results are not listed. Entries that show only a call come without a potency. Some compounds were tested as several samples or in several runs, with calls that do not always agree. Calls of active or inactive are those of the source. Calls follow the shape of the dose curve; as a rule, active = well fitted curve in the direction sought with a large enough effect in the repeat runs; inconclusive = weak or mixed curves; inactive = no such curve, though single readings can be large; an effect the other way counts as inactive or inconclusive.
# What was measured:
# [1] = A CellTox Green Cytotoxicity Assay to monitor cytotoxicity in HEK293 cells - 32 hour (AID 1224881); also: nearly all actives have a fitted effect of over 40% in size; also: potency is read from the fitted curve at half-maximal effect
# How it was run: (§1)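 Fluorescence intensity, read at 0, 8, 16, 24, 32 and 40 h of compound treatment, reflected dye binding to DNA of dead HEK293 cells; compounds (23 nL, DMSO) were added 5 h after plating cells with reagent.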
# [2] = A CellTox Green Cytotoxicity Assay to monitor cytotoxicity in HepG2 cells - 0 hour (AID 1224882); also: nearly all actives have a fitted effect of over 35% in size
# How it was run: (§2)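 Using 1536-well format, dye-containing HepG2 suspension was seeded, allowed 5 h at 37 C/5% CO2, dosed by pintool with compounds, positive and negative controls, and imaged for fluorescence across 40 h.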
# [3] = A CellTox Green Cytotoxicity Assay to monitor cytotoxicity in HepG2 cells - 32 hour (AID 1224883); also: nearly all actives have a fitted effect of over 50% in size; also: potency is read from the fitted curve at half-maximal effect
# How it was run: as §2
# [4] = A CellTox Green Cytotoxicity Assay to monitor cytotoxicity in HEK293 cells - 8 hour (AID 1224884); also: nearly all actives have a fitted effect of over 35% in size
# How it was run: as §1
# [5] = qHTS RealTime-Glo MT Cell Viability Assay in HepG2 cells - 16 hour (AID 1224885); also: nearly all actives have a fitted effect of over 50% in size; also: potency is read from the fitted curve at half-maximal effect
# How it was run: (§3)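 Cell number in HepG2 cultures estimated from NanoLuc luminescence generated by metabolic reduction of a prosubstrate by living cells. The homogeneous, nonlytic format allowed repeated reads at 0, 8, 16, 24, 32 and 40 h of compound exposure.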
# [6] = qHTS RealTime-Glo MT Cell Viability Assay in HepG2 cells - 0 hour (AID 1224889); also: nearly all actives have a fitted effect of over 50% in size
# How it was run: as §3
# [7] = A CellTox Green Cytotoxicity Assay to monitor cytotoxicity in HepG2 cells - 8 hour (AID 1224890); also: nearly all actives have a fitted effect of over 45% in size
# How it was run: as §2
# [8] = qHTS RealTime-Glo MT Cell Viability Assay in HEK293 cells - 8 hour (AID 1224887); also: top concentration of the series differs between compounds; nearly all actives have a fitted effect of over 50% in size
# How it was run: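 Viable HEK293 cells reduce a cell-permeant prosubstrate; the product diffuses out and is consumed by NanoLuc in the medium to give light. Compounds went in after a 5 h incubation and plates were read over the treatment course.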
# [9] = A CellTox Green Cytotoxicity Assay to monitor cytotoxicity in HEK293 cells - 16 hour (AID 1224888); also: nearly all actives have a fitted effect of over 35% in size
# How it was run: as §1
# [10] = qHTS RealTime-Glo MT Cell Viability Assay in HEK293 cells - 24 hour (AID 1224886); also: nearly all actives have a fitted effect of over 50% in size; also: potency is read from the fitted curve at half-maximal effect; as to activity change, negative = cytotoxicity: top concentration of the series differs between compounds
# How it was run: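 Homogeneous bioluminescent viability format in HEK293 cells (600 cells/well). Following 5 h at 37 C/5% CO2, 23 nL compound was pintooled; the signal was measured repeatedly during 40 h incubation.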
smiles,measurement,setting,value
Brc1c(Br)c(Br)c(Br)c(Br)c1Br,cytotoxicity increase,[1],4.45% [at 6.97 µM] (inactive)
same,cytotoxicity,[2],0.332% [at 6.97 µM] (inactive)
same,cytotoxicity increase,[3],0.204% [at 6.97 µM] (inactive)
same,cytotoxicity increase,[4],12.9% [at 6.97 µM] (inactive)
same,"activity change, negative = cytotoxic",[5],-8.35% [at 6.97 µM] (inactive)
same,"activity change, negative = cytotoxicity",[6],0.505% [at 6.97 µM] (inactive)
same,cytotoxicity increase,[7],-4.76% [at 6.97 µM] (inactive)
Cc1ccc(-c2nc3ccc(C)cn3c2CC(=O)N(C)C)cc1,Potency,[1],inactive
same,outcome,[2],inactive
same,Potency,[3],inactive
same,Potency,[4],inactive
same,Potency,[5],inactive
same,Potency,[8],inactive
same,Potency,[9],inactive
same,outcome,[6],inactive
same,Potency,[7],inactive
CCC1(CC)C(=O)C=CNC1=O,Potency,[1],inactive
same,outcome,[2],inactive
same,Potency,[3],inactive
same,Potency,[4],inactive
same,Potency,[5],inactive
same,Potency,[10],inactive
same,Potency,[8],inactive
same,outcome,[6],inactive
same,Potency,[7],inactive
COC(=O)[C@@H](N)CCCN/C(N)=N/[N+](=O)[O-],Potency,[1],inactive
same,outcome,[2],inactive
same,Potency,[3],inactive
same,Potency,[4],inactive
same,Potency,[5],inactive
same,Potency,[10],inactive
same,Potency,[9],inactive
same,outcome,[6],inactive
CC(C)(C)c1cc(O)ccc1O,Potency,[1],inactive
same,outcome,[2],inactive
same,Potency,[3],inactive
same,Potency,[4],inactive
same,Potency,[5],inactive
same,Potency,[8],inactive
same,Potency,[7],inactive
ClCCCCCCCl,Potency,[1],inactive
same,outcome,[2],inactive
same,Potency,[3],inactive
same,Potency,[4],inactive
same,Potency,[5],inactive
same,Potency,[10],inactive
same,Potency,[8],inactive
same,Potency,[7],inactive
Oc1ccc(Cc2ccc(O)cc2)cc1,Potency,[1],inactive
same,outcome,[2],inactive
same,Potency,[3],inactive
same,Potency,[4],inactive
same,Potency,[5],inactive
same,Potency,[9],inactive
same,outcome,[6],inactive
CC(=O)CN(CC(C)=O)N=O,Potency,[1],inactive
same,outcome,[2],inactive
same,Potency,[3],inactive
same,Potency,[4],inactive
same,Potency,[5],inactive
same,Potency,[10],inactive
same,Potency,[9],inactive
same,outcome,[6],inactive
same,Potency,[7],inactive
CS(=O)(=O)Cl,Potency,[1],inactive
same,outcome,[2],inactive
same,Potency,[3],inactive
same,Potency,[4],inactive
same,Potency,[5],inactive
same,Potency,[10],inactive
same,Potency,[9],inactive
same,outcome,[6],inactive
c1ccc2c(c1)CCNC2,Potency,[1],inactive
same,outcome,[2],inactive
same,Potency,[3],inactive
same,Potency,[4],inactive
same,Potency,[5],inactive
same,Potency,[8],inactive
same,Potency,[9],inactive
same,outcome,[6],inactive
same,Potency,[7],inactive
CN(CCO)CCO,Potency,[1],inactive
same,outcome,[2],inactive
same,Potency,[3],inactive
same,Potency,[4],inactive
same,Potency,[5],inactive
same,Potency,[10],inactive
same,Potency,[9],inactive
same,outcome,[6],inactive
same,Potency,[7],inactive
NCC1(CC(=O)O)CCCCC1,Potency,[1],inactive
same,outcome,[2],inactive
same,Potency,[3],inactive
same,Potency,[4],inactive
same,Potency,[5],inactive
same,Potency,[10],inactive
same,Potency,[8],inactive
same,outcome,[6],inactive
same,Potency,[7],inactive
COc1cc(CCN)cc(OC)c1OC,Potency,[1],inactive
same,outcome,[2],inactive
same,Potency,[3],inactive
same,Potency,[4],inactive
same,Potency,[5],inactive
same,Potency,[10],inactive
same,Potency,[8],inactive
same,outcome,[6],inactive
CCCCS(=O)(=O)Cl,Potency,[1],inactive
same,outcome,[2],inactive
same,Potency,[3],inactive
same,Potency,[4],inactive
same,Potency,[5],inactive
same,Potency,[10],inactive
same,Potency,[9],inactive
same,outcome,[6],inactive
COc1cccc(C=O)c1,Potency,[1],inactive
same,outcome,[2],inactive
same,Potency,[3],inactive
same,Potency,[4],inactive
same,Potency,[5],inactive
same,Potency,[10],inactive
same,Potency,[8],inactive
same,outcome,[6],inactive
same,Potency,[7],inactive
O=C(NC(=O)c1c(F)cccc1F)Nc1cc(Cl)c(F)c(Cl)c1F,Potency,[1],inactive
same,outcome,[2],inactive
same,Potency,[3],inactive
same,Potency,[4],inactive
same,Potency,[5],inactive
same,Potency,[10],inactive
same,Potency,[9],inactive
same,outcome,[6],inactive
same,Potency,[7],inactive
CCOP(=S)(OCC)Oc1ccc(Cl)cc1Cl,Potency,[1],inactive
same,outcome,[2],inactive
same,Potency,[3],inactive
same,Potency,[4],inactive
same,Potency,[5],inactive
same,Potency,[10],inactive
same,Potency,[9],inactive
same,outcome,[6],inactive
same,Potency,[7],inactive
Cc1cc(OC(=O)N(C)C)nn1C(=O)N(C)C,Potency,[1],inactive
same,outcome,[2],inactive
same,Potency,[3],inactive
same,Potency,[4],inactive
same,Potency,[5],inactive
same,Potency,[10],inactive
same,Potency,[8],inactive
same,outcome,[6],inactive
BrCc1ccc(Br)cc1,Potency,[1],inactive
same,outcome,[2],inactive
same,Potency,[3],inactive
same,Potency,[4],inactive
same,Potency,[10],inactive
same,Potency,[8],inactive
same,Potency,[9],inactive
same,outcome,[6],inactive
O=C1C2CC=CCC2C(=O)N1SC(Cl)(Cl)Cl (stereo not given),Potency,[1],21.5 µM (active)
same,outcome,[2],inactive
same,Potency,[3],inactive and 9.61 µM (active)
same,Potency,[4],inactive
same,Potency,[5],inactive and 42.9 µM (active)
same,Potency,[10],43.5 µM (active) and 3.41 µM (active)
same,Potency,[9],inactive
same,Potency,[7],inactive
CC[C@@H](CO)NC(=O)[C@@H]1C=C2c3cccc4[nH]cc(c34)C[C@H]2N(C)C1,Potency,[1],inactive
same,outcome,[2],inactive
same,Potency,[3],inactive
same,Potency,[4],inactive
same,Potency,[5],inactive
same,Potency,[10],inactive
same,Potency,[9],inactive
same,outcome,[6],inactive
same,Potency,[7],inactive
COC(=O)c1ccccc1CS(=O)(=O)NC(=O)Nc1nc(OC)cc(OC)n1,Potency,[1],inactive
same,outcome,[2],inactive
same,Potency,[3],inactive
same,Potency,[4],inactive
same,Potency,[5],inactive
same,Potency,[10],inactive
same,Potency,[8],inactive
same,outcome,[6],inactive
C=CC=O,Potency,[1],inactive
same,outcome,[2],inactive
same,Potency,[3],inactive
same,Potency,[4],inactive
same,Potency,[5],inactive
same,Potency,[10],inactive
same,Potency,[9],inactive
same,outcome,[6],inactive
same,Potency,[7],inactive
CC(C)(C)NC[C@H](O)c1ccc(O)cc1Cl,Potency,[1],inactive
same,outcome,[2],inactive
same,Potency,[3],inactive
same,Potency,[4],inactive
same,Potency,[5],inactive
same,Potency,[10],inactive
same,Potency,[9],inactive
same,outcome,[6],inactive
same,Potency,[7],inactive
CC(C)(C)C(=O)Cl,Potency,[1],inactive
same,outcome,[2],inactive
same,Potency,[3],inactive
same,Potency,[4],inactive
same,Potency,[5],inactive
same,Potency,[10],inactive
same,Potency,[9],inactive
same,Potency,[7],inactive
CCOC(=O)N(C)N=O,Potency,[1],inactive
same,outcome,[2],inactive
same,Potency,[3],inactive
same,Potency,[4],inactive
same,Potency,[5],inactive
same,Potency,[10],inactive
same,Potency,[9],inactive
same,Potency,[7],inactive
CCC(=O)c1ccc(Cl)cc1,Potency,[1],inactive
same,outcome,[2],inactive
same,Potency,[3],inactive
same,Potency,[4],inactive
same,Potency,[5],inactive
same,Potency,[10],inactive
same,Potency,[9],inactive
same,outcome,[6],inactive
same,Potency,[7],inactive
CCCC(C)(COC(N)=O)COC(N)=O,Potency,[1],inactive
same,outcome,[2],inactive
same,Potency,[3],inactive
same,Potency,[4],inactive
same,Potency,[5],inactive
same,Potency,[10],inactive
same,Potency,[8],inactive
same,outcome,[6],inactive
same,Potency,[7],inactive
